Sampled rows, rich in hits. Any-hit rate of the full collection: about 4.8%.
D3 ag: activates the human D3 dopamine receptor. P35462. D3R DiscoveRx beta-arrestin cells, luminescence, 90 min. max activation, %. actives 0.58% (n = 410,000). AID 652048; in the data active = max activation above about 30%
Target sequence (P35462 whole entry, looked up): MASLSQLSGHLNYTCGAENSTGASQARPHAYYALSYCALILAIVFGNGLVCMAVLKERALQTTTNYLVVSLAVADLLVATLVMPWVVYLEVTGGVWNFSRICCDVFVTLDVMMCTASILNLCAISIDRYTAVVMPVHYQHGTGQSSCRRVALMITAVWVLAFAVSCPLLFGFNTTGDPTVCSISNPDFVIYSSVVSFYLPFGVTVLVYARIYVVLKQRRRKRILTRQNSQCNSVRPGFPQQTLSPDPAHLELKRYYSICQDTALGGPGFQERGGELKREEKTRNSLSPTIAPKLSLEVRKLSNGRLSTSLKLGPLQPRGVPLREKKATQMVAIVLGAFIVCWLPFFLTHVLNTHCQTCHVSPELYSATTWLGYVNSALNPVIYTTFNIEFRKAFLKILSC
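Agonist-mode cell screen: cells plated at 1500/well and incubated overnight at 37 °C, then exposed to library compounds for 90 min at 37 °C. Detection reagent was added for 30–60 min at room temperature, and luminescence was read.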
ATXN2 expr inh: reduces ATXN2 reporter expression in HEK-293 cells. HEK-293 ATXN2-luciferase reporter, luminescence, 24 h. Potency, µM (doses to about 57 µM), most hits filed as inhibitors. actives 0.72% (n = 360,000); note: nearly all actives have a fitted effect of over 55% in size
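ATXN2-luciferase reporter cells (luciferase flanked by upstream and downstream ATXN2 gene portions) were treated 24 h at 37 °C with compounds at up to 57 uM. SteadyGlo luminescence gave expression; GF-AFC fluorescence gave viability.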
D3 antag: antagonists of human D3 dopamine receptor; actives 2.5% (n = 360,000); D3R cells, DiscoveRx beta-arrestin luminescence, antagonist mode; active compounds read low; max response, negative = inhibition, %; AID 652054; in the data active = max response below about -50%; inconclusive = no clear call, values can overlap the other calls
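Cells expressing the human receptor were seeded at 1500 cells/well, incubated overnight at 37 degrees C in 5% CO2, then exposed to library compounds with dopamine controls for 90 minutes at 37 degrees C before luminescent detection.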
TGFb inhibitor: TGF-b pathway inhibition; HepG2 CAGA-GFP TGF-b/SMAD3 reporter, GFP fluorescence, 18 h; TGF-beta stimulated, 500 pg/mL final; actives 1.2% (n = 410,000); Potency, µM (top dose mostly 46.1 µM), usual class: inhibitors; note: nearly all actives have a fitted effect of over 65% in size
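HEPG2 CAGA-GFP reporter cells (1000/well, DMEM with 1% FBS) received compounds, then recombinant TGF-beta at 500 pg/mL final for 18 hours at 37 degrees C. Per-cell GFP summed per well was normalised to unstimulated and stimulated DMSO controls before curve fitting.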
HepG2 tox: counter-screen for TGF-b inhibitors: cytotoxicity in HepG2 cells; HepG2 CAGA-GFP viability, ATP luminescence, 18 h; Potency, µM (highest dose often 46.1 µM), actives largely listed as cytotoxic; actives 0.76% (n = 410,000); AID 588856
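HepG2 CAGA-GFP cells (1000/well, DMEM with 1% FBS) received compound, then TGF-beta at 500 pg/mL final, and were incubated 18 hours at 37 degrees C. Viability was read by CellTiter-Glo luminescence. Media-only wells were set as complete cell-killing and DMSO as no toxicity.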
S2 tox: reduces viability in counter-screen for ATXN expression inhibitors; S2 cells (HEK-293 line with an ATXN2-luciferase reporter) viability, CellTiter-Fluor protease fluorescence, 24 h; Potency, µM (top dose mostly 56.7 µM), actives largely listed as cytotoxic; actives 0.49% (n = 400,000); note: nearly all actives have a fitted effect of over 40% in size
A number is an active result; 0 = inactive; ? = inconclusive; - = not tested or not shown; ! = repeats disagree. Unless noted, calls come from the whole dose curve; as a rule, active = well fitted curve in the direction sought with a large enough effect; inconclusive = small, poorly fitted or top-dose-only effect, or another doubt; inactive = no such curve, though single readings can be large; an effect the other way counts as inactive or inconclusive.

SMILES | D3 ag | ATXN2 expr inh | D3 antag | TGFb inhibitor | HepG2 tox | S2 tox
CCN1CCN(CCCNC(=O)c2ccc(/C=C3/Sc4ccccc4N(Cc4ccccc4F)C3=O)cc2)CC1 | 0 | ? | 0 | ? | 11.2µM | 0
COc1ccc(C(=O)NCCc2sc(-c3cccc(F)c3)nc2C)cc1 | 0 | 0 | - | 0 | 0 | 0
COc1cc(C=O)ccc1OCCOc1ccccc1[N+](=O)[O-] | 0 | 0 | -62 | 0 | 0 | 0
O=C(NCc1ccc(F)cc1)C(c1ccco1)N(C(=O)c1csnn1)c1ccccc1 (stereo not given) | 49 | 0 | 0 | 0 | 0 | 0
CN(Cc1ccccc1)C(=O)c1ccc(NC(=O)Cc2ccc(NC(=O)C3CCN(C(=O)CCc4ccccc4)CC3)cc2)cc1 | 0 | 0 | ? | 0 | 0 | 0
FC(F)(F)Oc1ccccc1C(c1nnnn1C1CCCC1)N1CCN(C/C=C/c2ccccc2)CC1 (stereo not given) | 0 | ? | -97 | ? | 0 | ?
OC(COc1ccc2cc(Br)ccc2c1)CN1CCN(c2ccccn2)CC1 (stereo not given) | 227.3 | 0 | 0 | 0 | 0 | 0
NC(=O)c1c(OCc2c(F)cc(Br)cc2F)nsc1NC(=O)NCCCCN1CCCC1 | - | 31µM | - | - | - | -
C(=N\Nc1ccc2ccccc2n1)/c1ccc2c(c1)OCCO2 | 0 | ? | 0 | 16µM | 0 | ?
C[C@H](O)[C@@H]1CN2CCc3c([nH]c4ccccc34)[C@@H]2C[C@@H]1N(C)C(=O)Nc1cccc2ccccc12 | 0 | 0 | -58.0 | ? | 0 | 0
COc1cc(/C=C(\C#N)c2nc3ccc(C)cc3[nH]2)c([N+](=O)[O-])cc1OC | 0 | 0 | -52 | 0 | 0 | 0
COc1ccc(OC)c(/C(O)=C/C(=O)C(=O)Nc2cc(C)ccc2OC)c1 | 0 | 0 | -57 | 0 | 0 | 0
COc1ccc([C@H]2C[C@@H](n3cc(-c4ccc(F)cc4)nn3)[C@H](O)CN2C(=O)c2cccs2)cc1 | 0 | 0 | 0 | 0 | 0 | 0
CCOC(=O)CSc1nc2cc3c(cc2c(=O)n1CCCC(=O)NCc1ccc2c(c1)OCO2)OCO3 | 0 | - | - | 0 | 0 | -
CC(C)C[C@H]1CNC(=S)N1CC1CCN(CC2CCC(C(C)(C)C)CC2)CC1 (stereo not given in full) | 0 | 0 | -63 | 0 | 0 | 0
COc1ccc(Cl)cc1NC(=O)CSc1nnc2[nH]c(=O)cc(C)n12 | 0 | - | - | ? | 0 | -
COc1ccc(Cn2c(=O)n(-c3ccc(C)cc3)c(=O)c3c2c2cc(C)ccc2n3C)cc1 | 37 | 0 | - | 0 | 0 | 0
CCOC(=O)c1[nH]c2ccccc2c1NC(=S)Nc1cccc(C)c1 | 0 | 0 | -52.8 | 0 | 0 | 0
COc1ccc(-c2nc3cc(C)ccc3cc2CN(C(=O)c2cc(C)nn2C)C2CC2)cc1OC | - | - | - | - | - | 0
Nc1nonc1C(=O)NCCNCc1c(OCc2ccccc2F)ccc2ccccc12 | 0 | ? | -55.2 | ? | 0 | ?
COc1cc(CN2CCC3(CCC(CNC(=O)c4cc(C)nn4C)O3)CC2)ccc1F (stereo not given) | - | - | - | - | - | 0
COc1ccc2ncc3c(-c4ccc(C)c(C)c4)nn(CC(=O)Nc4ccccc4)c3c2c1 | 0 | 0 | - | 0 | 0 | 0
O=C(C1CCN(S(=O)(=O)c2cccc3cccnc23)CC1)N1CCc2ccccc21 | 0 | 0 | -52.6 | 0 | 0 | 0
COc1cccc(CNC(=O)c2cc3c(=O)n(Cc4cccnc4)ccc3nc2C)c1 | 0 | ? | - | ? | 0 | 0
Nc1ncnc2c1ncn2[C@@H]1O[C@H](CNCc2ccc(-c3cc(C(F)(F)F)ccc3Cl)o2)[C@@H](O)[C@H]1O | 0 | 0 | -75.8 | 0 | 0 | 0
CCC(c1nnnn1-c1ccc2c(c1)OCCO2)N1CCN(C/C=C/c2ccccc2)CC1 (stereo not given) | 66 | 0 | 0 | ? | 0 | ?
CCOCC(=O)Nc1c(C(=O)Nc2ccc(OC)cc2OC)oc2ccccc12 | 73 | 0 | 0 | 0 | 0 | 0
Cc1ccc(Nc2nnc(-c3ccc(C)c(S(=O)(=O)N4CCN(C)CC4)c3)c3ccccc23)cc1 | 0 | 0 | - | 0 | 0 | 0
CN1CCc2c(sc(/N=C/c3cc(C(C)(C)C)ccc3O)c2C#N)C1 | 0 | 0 | -54 | 0 | 0 | 0
